# Assay results: the supplement of paper PMC3334620
# The full ranking holds about 33,000 sequences; the median of “E-score (-0.5 to 0.5)” is about -0.041, and the highest 2% start at about 0.37. The entries come from a sample that favours the highest values as a whole.
# Target: T1, Ecm22 (UniProt Q05958)
# T1 sequence: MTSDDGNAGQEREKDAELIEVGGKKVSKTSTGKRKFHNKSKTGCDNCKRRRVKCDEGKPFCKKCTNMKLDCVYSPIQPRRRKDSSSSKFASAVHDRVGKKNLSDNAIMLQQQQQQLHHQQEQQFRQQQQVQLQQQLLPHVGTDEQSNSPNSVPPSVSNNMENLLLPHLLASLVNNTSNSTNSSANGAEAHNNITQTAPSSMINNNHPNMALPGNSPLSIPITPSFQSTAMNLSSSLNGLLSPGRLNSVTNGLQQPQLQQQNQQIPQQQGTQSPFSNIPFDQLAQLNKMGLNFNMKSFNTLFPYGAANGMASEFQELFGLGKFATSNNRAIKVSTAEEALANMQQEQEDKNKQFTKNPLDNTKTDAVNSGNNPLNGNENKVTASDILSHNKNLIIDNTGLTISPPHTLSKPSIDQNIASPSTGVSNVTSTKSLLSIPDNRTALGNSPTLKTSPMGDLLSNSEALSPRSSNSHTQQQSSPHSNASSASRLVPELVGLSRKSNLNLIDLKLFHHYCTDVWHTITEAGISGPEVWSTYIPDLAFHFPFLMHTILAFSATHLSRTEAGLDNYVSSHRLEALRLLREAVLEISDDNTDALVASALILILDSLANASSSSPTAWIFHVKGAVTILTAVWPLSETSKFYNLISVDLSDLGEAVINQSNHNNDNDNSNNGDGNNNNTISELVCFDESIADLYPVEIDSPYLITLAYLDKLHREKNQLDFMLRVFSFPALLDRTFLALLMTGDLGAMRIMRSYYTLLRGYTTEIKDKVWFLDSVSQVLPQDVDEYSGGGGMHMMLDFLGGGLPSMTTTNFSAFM
# Test: PBM E-score (8-mer binding enrichment) (E-score (-0.5 to 0.5)); higher = stronger / more preferred TF binding
# Conditions: protein concentration: 200 nM; construct: GST-full length
# Procedure, shortened: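 PURExpress in vitro transcription/translation supplied GST-tagged yeast transcription factors, either full-length or DNA-binding domain. Applied at about 100-200 nM to universal all-10-mer Agilent arrays double-stranded by primer extension, the bound protein was detected with fluorescent anti-GST. E-scores, modified Wilcoxon-Mann-Whitney statistics, were given by the Universal PBM Analysis Suite to ungapped eight-base words pooled with their reverse complements after masliner normalisation.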
row,Sequence,PBM E-score
1,GCTTTTGA,-0.115
2,ACTATACA,0.108
3,ACGAGACA,0.315
4,ATGGGCCC,-0.157
5,CACGAAAA,0.153
6,CGTAGCGA,0.382
7,GTCCGTCA,-0.131
8,CCGTACCG,0.455
9,ATGGAACG,0.402
10,CAGGACGA,-0.283
11,CGGCCATC,-0.22
12,ACAACGAA,0.257
13,ACACCGTA,0.313
14,ACCCCCCA,-0.296
15,CGTATAGA,0.458
16,CCGACCAA,0.105
17,GAGTCACA,0.0764
18,GGTACCGA,0.103
19,TCACGACA,0.00255
20,AACGAGCA,0.46
21,GGACTGGA,-0.323
22,CTACGGAC,-0.07
23,CCACTCCG,0.019
24,GACGACGC,0.145

row,Sequence,PBM E-score
1,GCTGCATA,-0.114
2,ACTTTACG,0.394
3,CAGAACGA,0.379
4,AATAAACG,0.41
5,AGGCCTGA,-0.274
6,ACCTCTAG,-0.137
7,GGGGTTAC,0.0772
8,AAGCGGTA,0.145
9,CCTTACGA,0.383
10,GACTCGCA,0.151
11,CCGTTTAC,0.416
12,AACATTCT,-0.0433
13,CACCATGG,-0.173
14,TACCGCAA,0.0649
15,CCCCTAGC,-0.254
16,CTACTTCC,0.0408
17,CACGGTTA,0.0472
18,GCTCGTGA,0.171
19,ACGAGGCC,0.376
20,ATTCTTAC,-0.026
21,ACGAAGCG,0.317
22,ATTCTAAA,0.095
23,GCAGGCCA,-0.00078
24,ACGAGGGA,0.41

row,Sequence,PBM E-score
1,AGACGATA,0.143
2,CTGCGGGA,-0.163
3,AAAAAGGG,-0.092
4,AAGGAACC,0.0815
5,CCTCTCAA,-0.127
6,AGCGAGTA,0.363
7,AGCGTTCA,-0.121
8,ATGAAGGC,-0.102
9,AACGTACA,0.204
10,GGTTCCCA,-0.173
11,AGGAGAAA,-0.281
12,GTAACCGA,0.332
13,GTAGGGGA,-0.206
14,CGGTACCG,0.234
15,AGCTGCGG,-0.00448
16,CCGGTGGC,-0.135
17,ACGTTAAA,0.213
18,CCCTGACC,-0.0114
19,GCCTGAAA,-0.139
20,AGTCGTTC,0.425
21,AGAGGGAT,-0.0615
22,ATTCTATA,-0.00057
23,AGAGGAAG,-0.167
24,ACGAGGTA,0.413
